# Molecular target: GPR35
# Test: pooled miR-30 sensor sort-seq; sequence = guide strand
# Details: shRNA
# Note: reference of the scale not given here.
row,Sequence,sensor-assay potency score (higher = more potent)
1,TTTGTGGGCCTTAGCACTGGGA,-1.13
2,TGGAGTTGAAATTGTGCCGGGT,0.0323
3,TGTAGTAGTAGCAGATGGCGTC,0.146
4,TAGCAGATGGCGTCCAGGCAGC,-1.38
5,ATGTAGTAGTAGCAGATGGCGT,-1.53
6,TAGAAGCCCAGCTTGATCGCTG,0.371
7,TTTTGTGGGCCTTAGCACTGGG,-0.0303
8,ATGGAGTTGAAATTGTGCCGGG,-0.394
9,TTGGCATCTGAGAGCTTGCTGG,-1.04
10,TTGGCCATGTAGTAGTAGCAGA,-0.948
11,TTGCTGGTTATGTACAGGGCGC,-1.43
12,TAGGCGTAGAAGCCCAGCTTGA,-1.67

# Molecular target: GPR3
# Test: as above
# Details: shRNA
row,Sequence,sensor-assay potency score (higher = more potent)
1,TGACTAATCTCTCTGACTCTTT,-0.512
2,TATATGTGCATATATAATCTTT,-0.621
3,TTGTCTCTGAATAGTAGGTGAG,-1.17
4,TAGCTCAGAAATTCAAACGTAA,0.128
5,TCTGAGTAGAACACTGACCACC,-0.825
6,TAAATAGACACTGTCTTTGTAT,0.00652
7,TAGAACTCCAGAACCAGCTGGG,0.254
8,TAGACAGTGAAGGGCAACCAGC,-1.54
9,TAGGGATCTGAACAGAACCTTG,-1.54
10,TTGGAAGAGGAACAGCAGCAGC,-1.16
11,TAGAGCTGCAGCATGATGCCAA,-0.00504

# — the OligoGym collection
